Measurements taken from PubChem BioAssay (NCI).
This is part of a sample that, as a whole, favours compounds with a hit. Of some 83,000 tested, about 20% had one in any assay.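 Step 1: grow cells in 96-well plates. Step 2: add test compound at a single concentration. Step 3: incubate 48 h. Step 4: record percent growth.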 Unmarked numbers belong to inactive results. Active and inactive are the calls of the source. How the source made its calls: active means growth percent below 10; inactive means the rest.

What was measured:
Assay in all cases: NCI-60 one-dose screen, 48 h (100 = growth as untreated, 0 = no growth, -100 = all killed)
Details in all cases: 10 µM unless noted
[1] = test system: NCI-H23 lung
[2] = test system: NCI-H226 lung
[3] = test system: NCI-H322M lung
[4] = test system: HOP-62 NSCLC
[5] = test system: NCI-H460 lung
[6] = test system: HOP-92 NSCLC
[7] = test system: NCI-H522 lung
[8] = test system: A549/ATCC NSCLC
[9] = test system: 786-0 renal
[10] = test system: COLO 205 colon

**Q.** With `CC12CCC3C4(C)COC(c5ccccc5Cl)OC4CCC3(C)C1CC(C1=CCOC1=O)O2` (stereo not given) as the compound, how does the growth [1] read?
**A.** 52.7%

**Q.** What about the growth [2] of the same compound?
**A.** 59.5%

**Q.** What about the growth [3] of the same compound?
**A.** 90.2%

**Q.** What about the growth [4] of the same compound?
**A.** 78.3%

**Q.** And the growth [5]?
**A.** 44.1%

**Q.** What about the growth [6] of the same compound?
**A.** 85.7%

**Q.** What about the growth [7] of the same compound?
**A.** 59.4%

**Q.** What about the growth [8] of the same compound?
**A.** 64.1%

**Q.** And the growth [9]?
**A.** -89.9% (active)

**Q.** What about the growth [10] of the same compound?
**A.** 45%

**Q.** `Cn1cc(-c2cnc3ccc(NC(=O)Nc4ccc(F)c(Br)c4)cc3n2)cn1` was tested. Which growth [1] did it give?
**A.** 32%

**Q.** What about the growth [2] of the same compound?
**A.** 16.7%

**Q.** What about the growth [3] of the same compound?
**A.** 46.3%

**Q.** And the growth [4]?
**A.** 0.864% (active)

**Q.** And the growth [5]?
**A.** 32.4%

**Q.** And the growth [6]?
**A.** -15.5% (active)

**Q.** And the growth [7]?
**A.** 8.07% (active)

**Q.** And the growth [8]?
**A.** 22.5%

**Q.** And the growth [9]?
**A.** 38.7%

**Q.** And the growth [10]?
**A.** 1.03% (active)

**Q.** Which results are given for `COc1ccc(S(=O)(=O)NCCCNc2nccc(-n3ccc4cccnc43)n2)cc1`?
**A.** growth [1]: 102%; growth [2]: 89.9%; growth [3]: 87.7%; growth [4]: 109%; growth [5]: 98.7%; growth [6]: 81.4%; growth [7]: 84.3%; growth [8]: 83%; growth [9]: 97.6%; growth [10]: 113%

**Q.** What does the source list for `Cc1ccc(S(=O)(=O)n2cc(C(=O)C(=O)Nc3ccncc3)c3ccccc32)cc1`?
**A.** growth [1]: 36.4%; growth [2]: 64.2%; growth [3]: 94.7%; growth [4]: 33.4%; growth [5]: 80.4%; growth [6]: 38.5%; growth [7]: 1.71% (active); growth [8]: 73.5%; growth [9]: 29.5%; growth [10]: 107%

**Q.** Which results are given for `C/C=C/C1=CN2C(=O)c3cc(OC4OC(C)C(NC)C(C)(O)C4O)c(C)cc3N=C[C@@H]2C1` (stereo not given in full)?
**A.** growth [1]: -31.7% (active); growth [2]: 6.1% (active); growth [3]: -20.1% (active); growth [4]: -8.97% (active); growth [5]: -18.4% (active); growth [6]: 2.06% (active); growth [7]: -12.7% (active); growth [8]: 7.17% (active); growth [9]: 0.564% (active); growth [10]: -42.4% (active)

**Q.** `Cc1ccc(S(=O)(=O)NCCCNc2cc(-c3cn(C(C)(C)C)nc3-c3cccc(O)c3)ccn2)cc1` was tested. Which growth [1] did it give?
**A.** 77%

**Q.** And the growth [2]?
**A.** 54.6%

**Q.** What about the growth [3] of the same compound?
**A.** 87.9%

**Q.** And the growth [4]?
**A.** 85.1%

**Q.** And the growth [5]?
**A.** 29.9%

**Q.** What about the growth [6] of the same compound?
**A.** 71%

**Q.** What about the growth [7] of the same compound?
**A.** 53%

**Q.** What about the growth [8] of the same compound?
**A.** 59.6%

**Q.** And the growth [9]?
**A.** 56.6%

**Q.** What about the growth [10] of the same compound?
**A.** 8.53% (active)

**Q.** For `CN(C)CCN1C(=O)c2ccc3c4c(ccc(c24)C1=O)C(=O)N(CCN=C=S)C3=O`, which growth [1] is on record?
**A.** -61.7% (active)

**Q.** And the growth [2]?
**A.** -94.7% (active)

**Q.** What about the growth [3] of the same compound?
**A.** -94.1% (active)

**Q.** What about the growth [4] of the same compound?
**A.** -96.3% (active)

**Q.** And the growth [5]?
**A.** -43.5% (active)

**Q.** And the growth [6]?
**A.** -79.5% (active)

**Q.** And the growth [7]?
**A.** -93.8% (active)

**Q.** And the growth [8]?
**A.** -52.8% (active)

**Q.** What about the growth [9] of the same compound?
**A.** -81.3% (active)

**Q.** What about the growth [10] of the same compound?
**A.** -87.9% (active)

**Q.** `NC(=O)c1c(NC(=S)Nc2ccc(OC(F)(F)F)cc2)sc2c1CCC1(C2)OCCO1` was tested. Which growth [1] did it give?
**A.** 94.7%

**Q.** And the growth [2]?
**A.** 92.9%

**Q.** What about the growth [3] of the same compound?
**A.** 89.2%

**Q.** And the growth [4]?
**A.** 99.9%

**Q.** And the growth [5]?
**A.** 99.1%

**Q.** And the growth [6]?
**A.** 96.3%

**Q.** And the growth [7]?
**A.** 83%

**Q.** And the growth [8]?
**A.** 97.3%

**Q.** And the growth [9]?
**A.** 98.5%

**Q.** What about the growth [10] of the same compound?
**A.** 108%

**Q.** Which growth [1] does the source give for `COc1ccc2cc(-c3ccc(-c4ccc(C(=N)N)cc4)s3)ccc2c1` here?
**A.** 107%

**Q.** And the growth [2]?
**A.** 102%

**Q.** And the growth [3]?
**A.** 97.7%

**Q.** And the growth [4]?
**A.** 93.3%

**Q.** What about the growth [5] of the same compound?
**A.** 100%

**Q.** And the growth [6]?
**A.** 87.2%

**Q.** And the growth [7]?
**A.** 102%

**Q.** What about the growth [8] of the same compound?
**A.** 104%

**Q.** And the growth [9]?
**A.** 99.5%

**Q.** What about the growth [10] of the same compound?
**A.** 72.5%

**Q.** With `Cc1ccc(S(=O)(=O)NCCNc2nccc(-c3c(-c4cccc(N)c4)nc4sccn34)n2)cc1` as the compound, how does the growth [1] read?
**A.** 91.7%

**Q.** What about the growth [2] of the same compound?
**A.** 79.6%

**Q.** And the growth [3]?
**A.** 108%

**Q.** What about the growth [4] of the same compound?
**A.** 105%

**Q.** What about the growth [5] of the same compound?
**A.** 94.7%

**Q.** And the growth [6]?
**A.** 94%

**Q.** What about the growth [7] of the same compound?
**A.** 83.5%

**Q.** And the growth [8]?
**A.** 87.4%

**Q.** And the growth [9]?
**A.** 96.3%

**Q.** And the growth [10]?
**A.** 105%

**Q.** What does the source list for `COc1cccc(/C=C2\Oc3cc(OCCCN4CCCC4)ccc3C2=O)c1OC`?
**A.** growth [1]: 96.8%; growth [2]: 86%; growth [3]: 92.8%; growth [4]: 97.7%; growth [5]: 96.2%; growth [6]: 91.2%; growth [7]: 91.5%; growth [8]: 97.2%; growth [9]: 98.5%; growth [10]: 105%

**Q.** With `O=S(=O)(NCCCNc1nccc(-n2ccc3cccnc32)n1)c1ccc(Br)cc1` as the compound, how does the growth [1] read?
**A.** 108%

**Q.** And the growth [2]?
**A.** 96.5%

**Q.** And the growth [3]?
**A.** 103%

**Q.** And the growth [4]?
**A.** 109%

**Q.** And the growth [5]?
**A.** 105%

**Q.** And the growth [6]?
**A.** 109%

**Q.** And the growth [7]?
**A.** 92.6%

**Q.** And the growth [8]?
**A.** 107%

**Q.** And the growth [9]?
**A.** 104%

**Q.** What about the growth [10] of the same compound?
**A.** 114%

**Q.** Which growth [1] does the source give for `O=S(=O)(NCCNc1nccc(-c2c(-c3cccc(O)c3)nc3sccn23)n1)c1ccc(F)cc1` here?
**A.** 87%

**Q.** What about the growth [2] of the same compound?
**A.** 91.8%

**Q.** What about the growth [3] of the same compound?
**A.** 90.4%

**Q.** And the growth [4]?
**A.** 103%

**Q.** What about the growth [5] of the same compound?
**A.** 67.3%

**Q.** And the growth [6]?
**A.** 92.8%

**Q.** And the growth [7]?
**A.** 64.4%

**Q.** And the growth [8]?
**A.** 52%

**Q.** What about the growth [9] of the same compound?
**A.** 77%

**Q.** What about the growth [10] of the same compound?
**A.** 37.6%
